The first test can be described thus: DUSP6 inhibitors restoring Erk phosphorylation by chemical complementation, primary imaging in DUSP6-transfected HeLa (AID 609). Conditions: HeLa MKP-3 transfected, phospho-Erk imaging KS statistic; measured here: cell density z-score; at 10 µM; cells stimulated with TPA for 15 min.
Compound `O=C(c1ccccc1F)N1CCC(N2CCCCCC2)CC1` came in with a z-score of 0.261.
For the compound `CCOc1ccc(CCNC(=O)C(O)c2ccccc2)cc1` (stereo not drawn), the z-score is -1.06.
The same measure, in the same setting: the figure for `CCN(CC)CCN1C(=O)C(=O)/C(=C(/O)c2ccc(C)cc2)C1c1cccnc1` (stereo not drawn) is 0.619.
On the same count and under the same terms, under `C=CCOC(=O)C1=C(C)NC(SCC(=O)N(CC)CC)=C(C#N)C1c1ccco1` (stereo not drawn) stands -0.539; under `CCOC(=O)CSc1nc(N)c(C#N)c(-c2ccc(OC)cc2)c1C#N`, 0.441; under `COc1ccc(OC)c(NC(=O)CSC2=C(C#N)C(c3ccco3)C3=C(CCCC3=O)N2)c1` (stereo not drawn), -0.66.
The same measure, in the same setting: the figure for `CCCOc1ccc(N2C(=O)CC(N(Cc3ccc(S(N)(=O)=O)cc3)C(=O)CC)C2=O)cc1` (stereo not drawn) is -0.613; for `Cc1ccc2[nH]c3c(c2c1)CCCC3C(N)=O` (stereo not drawn) it is -1.12; for `COc1ccc(C=NCCC2(O)CC(C)N(C)CC2C)cc1` (stereo not drawn) it is 0.907.
Compound `CC(C)(C)C1CCC2(CC1)C(C#N)=C(SCC(=O)Nc1ccccc1)NC(=O)C2C#N` (stereo not drawn) yielded a z-score of -1.51.
Same read-out and setting: under `CC1(C)Cc2c(C#N)c(NCCc3ccccc3)nc(-c3ccco3)c2CO1` stands 0.597; under `CCOC(=O)c1cc2cc(OC)ccc2[nH]1`, -0.384; under `COC(=O)CSC1=C(C#N)C(=O)NC2(CCCCC2)S1`, -0.563.
Regarding `CCOC(=O)CC1=C(C(=O)OCC)C(c2ccc(OC)c(OC)c2)C(C#N)=C(N)O1` (stereo not drawn), the z-score was -0.376.
Turning to `COC(=O)c1ccc(OC(=O)c2ccc(OC)c(OC)c2)c(OC)c1`, the z-score amounted to 0.251.
Still for that read-out and setting: the figure for `CCOc1ccc(/C(O)=C2/C(=O)C(=O)N(CCN(C)C)C2c2ccccc2)cc1Cl` (stereo not drawn) is 2.52; for `O=CN1CCN(C(=O)CN2C(=O)c3ccccc3C2=O)CC1` it is 0.687; for `CC(C)Oc1ccc(Cc2c(O)nc(NCCCN(C)C)[nH]c2=O)cc1` it is -0.061.
Still for that read-out and setting: the figure for `CC(=O)c1c(C)c2c(n1CCN(C)C)CCCC2` is -0.53; for `Cc1ccc(C2C(C(=O)c3cc4ccccc4o3)=C(O)C(=O)N2CCCN(C)C)cc1` (stereo not drawn) it is -0.136.
For `COC(=O)c1ccc(=O)n(Cc2ccco2)c1`, the z-score is -1.23.
In the case of `COc1ccc(OC)c(NC(=O)CSc2nnc(-c3ccco3)n2-c2ccc(C(=O)O)cc2)c1`, the z-score was determined as 0.414.
For `Cn1c(NCCN2CCCCC2)cc(=O)n(C)c1=O`, the z-score turned out to be 1.35.
On the same count and under the same terms, under `N#CC1=C(N)NC(SCc2ccc(F)cc2)=C(C#N)C12CCCCC2` stands -0.696.
On to `Cc1nc2oc(C(=O)c3ccc(Br)cc3)c(N)c2c2c1COC(C)(C)C2`, for which the z-score was found to be 0.13.
Compound `Cc1nnc2n(Cc3ccccc3)c(=O)c3c4c(sc3n12)CN(Cc1ccccc1)CC4` showed a z-score of -0.0797.
On the same count and under the same terms, under `N#CCSc1nc2sc3c(c2c(=O)n1C1CCCCC1)CCCC3` stands -0.927.
Same read-out and setting: the figure for `COc1cccc(/C=C2/CN(C)CC3=C2OC(N)=C(C#N)C3c2cccc(OC)c2)c1` (stereo not drawn) is 1.7; for `Cc1noc(NS(=O)(=O)c2ccc(NC(=O)COc3ccccc3)cc2)c1C` it is -0.876; for `COc1ccccc1-c1nnc2sc(COc3ccccc3)nn12` it is 0.204.
Still for that read-out and setting: the figure for `CCc1nnc(NC(=O)CSc2nc(C)c3c(c2C#N)CCCC3)s1` is -0.0126.
With `Cn1c(=O)c2c(nc(SCCN3CCCCC3)n2Cc2ccc(Cl)cc2)n(C)c1=O`, the z-score amounted to 0.51.
`Cc1ccc(C(=O)C2=C(O)C(=O)N(c3ncccn3)C2c2cccc(Cl)c2)o1` (stereo not drawn) gave a z-score of 0.573.
`COC(=O)C1=C(C)OC(N)=C(C#N)C1c1ccc(OC)c(OC)c1OC` (stereo not drawn) yielded a z-score of 0.861.
Still for that read-out and setting: under `O=c1c(-c2ccc3c(c2)OCCO3)c(C(F)(F)F)oc2cc(O)cc(O)c12` stands 1.65; under `C=CCNc1nc(-c2ccc(O)c(C(N)=O)c2)cs1`, 1.4; under `C=CCOc1nc2c(c(=O)n(Cc3ccc(Cl)c(Cl)c3)c(=O)n2C)n1C`, 1.05.
The compound `S=c1nc(-c2ccccc2)[nH]n1-c1ccccc1` showed a z-score of 1.6.
Still for that read-out and setting: the figure for `O=C(O)CC(NCc1ccco1)C(=O)OCC1CCCO1` (stereo not drawn) is 0.185.

Still in this test, the particulars now being: HeLa MKP-3 transfected, phospho-Erk imaging KS statistic; measured here: nuclear c-Myc green intensity z-score; at 10 µM; cells stimulated with TPA for 15 min.
On to `O=C(c1ccccc1F)N1CCC(N2CCCCCC2)CC1`, for which the z-score was -1.02.
Compound `CCOc1ccc(CCNC(=O)C(O)c2ccccc2)cc1` (stereo not drawn) gave a z-score of 0.643.
The same measure, in the same setting: the figure for `CCN(CC)CCN1C(=O)C(=O)/C(=C(/O)c2ccc(C)cc2)C1c1cccnc1` (stereo not drawn) is -0.778; for `C=CCOC(=O)C1=C(C)NC(SCC(=O)N(CC)CC)=C(C#N)C1c1ccco1` (stereo not drawn) it is -0.441.
Consider `CCOC(=O)CSc1nc(N)c(C#N)c(-c2ccc(OC)cc2)c1C#N`, for which the z-score was found to be 1.58.
`COc1ccc(OC)c(NC(=O)CSC2=C(C#N)C(c3ccco3)C3=C(CCCC3=O)N2)c1` (stereo not drawn) gave a z-score of -0.0626.
On the same count and under the same terms, under `CCCOc1ccc(N2C(=O)CC(N(Cc3ccc(S(N)(=O)=O)cc3)C(=O)CC)C2=O)cc1` (stereo not drawn) stands 0.516; under `Cc1ccc2[nH]c3c(c2c1)CCCC3C(N)=O` (stereo not drawn), 0.929.
The same measure, in the same setting: the figure for `COc1ccc(C=NCCC2(O)CC(C)N(C)CC2C)cc1` (stereo not drawn) is -0.705.
As for `CC(C)(C)C1CCC2(CC1)C(C#N)=C(SCC(=O)Nc1ccccc1)NC(=O)C2C#N` (stereo not drawn), the z-score is -1.06.
Still for that read-out and setting: the figure for `CC1(C)Cc2c(C#N)c(NCCc3ccccc3)nc(-c3ccco3)c2CO1` is -1.77; for `CCOC(=O)c1cc2cc(OC)ccc2[nH]1` it is 1.83; for `COC(=O)CSC1=C(C#N)C(=O)NC2(CCCCC2)S1` it is 0.765.
For the compound `CCOC(=O)CC1=C(C(=O)OCC)C(c2ccc(OC)c(OC)c2)C(C#N)=C(N)O1` (stereo not drawn), the z-score is -0.993.
On the same count and under the same terms, the figure for `COC(=O)c1ccc(OC(=O)c2ccc(OC)c(OC)c2)c(OC)c1` is -0.0242.
Take `CCOc1ccc(/C(O)=C2/C(=O)C(=O)N(CCN(C)C)C2c2ccccc2)cc1Cl` (stereo not drawn): the z-score came out at 0.178.
The compound `O=CN1CCN(C(=O)CN2C(=O)c3ccccc3C2=O)CC1` returned a z-score of -0.0272.
`CC(C)Oc1ccc(Cc2c(O)nc(NCCCN(C)C)[nH]c2=O)cc1` gave a z-score of -1.61.
The same measure, in the same setting: under `CC(=O)c1c(C)c2c(n1CCN(C)C)CCCC2` stands 2.44.
Same read-out and setting: under `Cc1ccc(C2C(C(=O)c3cc4ccccc4o3)=C(O)C(=O)N2CCCN(C)C)cc1` (stereo not drawn) stands -1.28; under `COC(=O)c1ccc(=O)n(Cc2ccco2)c1`, 1.62; under `COc1ccc(OC)c(NC(=O)CSc2nnc(-c3ccco3)n2-c2ccc(C(=O)O)cc2)c1`, -0.401.
On the same count and under the same terms, the figure for `Cn1c(NCCN2CCCCC2)cc(=O)n(C)c1=O` is -0.0759; for `N#CC1=C(N)NC(SCc2ccc(F)cc2)=C(C#N)C12CCCCC2` it is -0.0167.
As for `Cc1nc2oc(C(=O)c3ccc(Br)cc3)c(N)c2c2c1COC(C)(C)C2`, the z-score is -0.803.
Still for that read-out and setting: under `Cc1nnc2n(Cc3ccccc3)c(=O)c3c4c(sc3n12)CN(Cc1ccccc1)CC4` stands 0.579.
With `N#CCSc1nc2sc3c(c2c(=O)n1C1CCCCC1)CCCC3`, the z-score stood at 0.708.
In turn, `COc1cccc(/C=C2/CN(C)CC3=C2OC(N)=C(C#N)C3c2cccc(OC)c2)c1` (stereo not drawn) gave a z-score of -1.04.
Same read-out and setting: under `Cc1noc(NS(=O)(=O)c2ccc(NC(=O)COc3ccccc3)cc2)c1C` stands 0.527; under `COc1ccccc1-c1nnc2sc(COc3ccccc3)nn12`, -1.19; under `CCc1nnc(NC(=O)CSc2nc(C)c3c(c2C#N)CCCC3)s1`, 0.0813.
`Cn1c(=O)c2c(nc(SCCN3CCCCC3)n2Cc2ccc(Cl)cc2)n(C)c1=O` returned a z-score of -0.662.
As to `Cc1ccc(C(=O)C2=C(O)C(=O)N(c3ncccn3)C2c2cccc(Cl)c2)o1` (stereo not drawn), the z-score amounted to 0.527.
The same measure, in the same setting: the figure for `COC(=O)C1=C(C)OC(N)=C(C#N)C1c1ccc(OC)c(OC)c1OC` (stereo not drawn) is -0.767; for `O=c1c(-c2ccc3c(c2)OCCO3)c(C(F)(F)F)oc2cc(O)cc(O)c12` it is -1.41.
On the same count and under the same terms, under `C=CCNc1nc(-c2ccc(O)c(C(N)=O)c2)cs1` stands -1.92; under `C=CCOc1nc2c(c(=O)n(Cc3ccc(Cl)c(Cl)c3)c(=O)n2C)n1C`, 1.15; under `S=c1nc(-c2ccccc2)[nH]n1-c1ccccc1`, -1.83.
The compound `O=C(O)CC(NCc1ccco1)C(=O)OCC1CCCO1` (stereo not drawn) showed a z-score of -1.18.

(Values after PubChem BioAssay.)
